# Screens from PubChem BioAssay.
# A selection: hits, their analogues and other compounds. The true share with any hit is near 3.8%.
# TGFb inhibitor = qHTS for Inhibitors of TGF-b; HepG2 CAGA-GFP TGF-b/SMAD3 reporter, GFP fluorescence, 18 h; TGF-beta stimulated, 500 pg/mL final; Potency, µM (highest dose often 46.1 µM), for inactives: top-dose activity, negative = inhibition, most hits filed as inhibitors; actives 1.2% (n = 410,000); AID 588855, 2011; note: % is set by controls: 0 for no effect and ±100 for the full control effect; nearly all actives have a fitted effect of over 65% in size
#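 HEPG2 CAGA-GFP cells (1000/well, DMEM with 1% FBS) were pre-incubated 2 h at 37 degrees C, given compound by pin tool, then stimulated with TGF-beta at 500 pg/mL final for 18 h before per-cell GFP fluorescence imaging.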
# A549 viability = Nrf2 qHTS screen for inhibitors: counterscreen for cytotoxicity; Potency, µM (series often up to 46 µM), without a hit: at the top dose activity change, negative = cytotoxicity, actives largely listed as inhibitors; actives 0.16% (n = 390,000); A549 ARE-Fluc cells, CellTiter-Fluor viability, 18-24 h; note: % is set by controls: 0 for no effect and ±100 for the full control effect
#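 A549 ARE-Fluc cells in 5% FBS OPTI-MEM, 5000 cells/well, rested 2 h then exposed to compounds in concentration-response for 18-24 h at 37 °C. Viability by CellTiter-Fluor fluorescence (Ex 405/Em 525) after 30 min; luciferase luminescence (BugLite, 15 min, RT) read afterwards.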
# HepG2 tox = qHTS for Inhibitors of TGF-b: Cytotox Counterscreen; HepG2 CAGA-GFP viability, ATP luminescence, 18 h; Potency, µM (top dose mostly 46.1 µM), inactives show at the highest dose activity change, negative = cytotoxicity, usual class: cytotoxic; actives 0.76% (n = 410,000)
#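 CellTiter-Glo luminescence gave cytotoxicity after 18 hours at 37 degrees C. The cells were HepG2 CAGA-GFP in 1% FBS DMEM, stimulated with 500 pg/mL TGF-beta after compound addition. %Activity was normalised to no-cell wells (complete cell-killing) and DMSO (no toxicity), and curves were fitted and classified.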
# S2 tox = Viability Counterscreen for Primary qHTS for Inhibitors of ATXN expression; S2 cells (HEK-293 line with an ATXN2-luciferase reporter) viability, CellTiter-Fluor protease fluorescence, 24 h; Potency, µM (series often up to 56.7 µM), hits mostly cytotoxic; actives 0.49% (n = 400,000); AID 651635, 2014; note: nearly all actives have a fitted effect of over 40% in size
# Nrf2 block = Nrf2 qHTS screen for inhibitors; A549 ARE-Fluc reporter, luciferase luminescence, 18-24 h; Potency, µM (highest dose often 46 µM), inactives show top-dose activity change, negative = inhibition, usual class: inhibitors; actives 2.1% (n = 360,000); AID 504444, 2011; note: % is set by controls: 0 for no effect and ±100 for the full control effect; nearly all actives have a fitted effect of over 60% in size
#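 Two sequential reads on A549 ARE_Fluc cells exposed to compound for 18-24 h: a CellTiter-Fluor fluorescence read for viability, then a luciferase luminescence read for Nrf2/ARE activity.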
# ATXN2 expr inh = Primary qHTS for Inhibitors of ATXN expression; AID 1745845, 2022; actives 0.72% (n = 360,000); HEK-293 ATXN2-luciferase reporter, luminescence, 24 h; Potency, µM (doses to about 57 µM), without a hit: top-dose activity change, negative = inhibition, usual class: inhibitors; note: % is set by controls: 0 for no effect and ±100 for the full control effect; nearly all actives have a fitted effect of over 55% in size
#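 qHTS (up to 57 uM final) was run with 24 h compound exposure of reporter cells at 37 °C. Each well was multiplexed: SteadyGlo luminescence measured ATXN2-luciferase expression after a fluorogenic Gly-Phe-AFC viability readout (25 uM final).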
# An asterisk follows results filed as active; i = inactive; ? = inconclusive; . = no result shown. Calls come from the whole dose curve; as a rule, active = well fitted curve in the direction sought with a large enough effect; inconclusive = small, poorly fitted or top-dose-only effect, or another doubt; inactive = no such curve, though single readings can be large; an effect the other way counts as inactive or inconclusive. Potency is the fitted concentration of half-maximal effect.
SMILES,TGFb inhibitor,A549 viability,HepG2 tox,S2 tox,Nrf2 block,ATXN2 expr inh
CCOC(=O)c1ccc(N2C(=O)c3n[nH]c(-c4ccco4)c3C2c2ccc(OC)cc2OC)cc1 (centres undefined),16µM*,-19%,-46%,?,?,?
COc1cccc(-c2sc3ccccc3c2-c2ccc(OCCN3CCCC3)cc2)c1,?,-2%,20µM*,?,1%,28µM*
CC1C(=O)CC(c2ccccc2)N(C)C1c1ccccc1 (centres undefined),2%,-1%,-2%,i,-7%,-21%
COc1ccccc1CNC(=O)C1CCCN(c2nn3cc(-c4ccc(F)cc4)nc3s2)C1 (centres undefined),0%,10%,7%,.,?,.
O=[N+]([O-])c1ccc(C[n+]2cccc3ccccc32)cc1,-15%,3%,-5%,i,-16%,?
CNS(=O)(=O)c1cccc(C(=O)OCc2cc(=O)oc3c(C)c(O)ccc23)c1,?,4%,-19%,i,-10%,?
O=C(CCCN1CCC(O)(c2cccc(C(F)(F)F)c2)CC1)c1ccc(F)cc1,16%,-10%,-36%,i,15%,-8%
CN(C)CCCNc1cc(C(C)(C)C)nc2c(-c3ccc(Cl)cc3)cnn12,22µM*,?,-103%,.,6%,?
OC1(c2ccc(Cl)cc2)CCN(Cc2cn[nH]c2-c2ccccc2)CC1,?,-7%,-29%,i,?,-36%
COCCn1c2c([n+](Cc3cnccn3)c1C)C(=O)c1ccccc1C2=O,.,.,.,.,.,0.054µM*
O=S(=O)(Nc1cc(F)ccc1F)c1ccc2[nH]c3c(c2c1)CCCCC3,?,-1%,11µM*,?,.,?
O=C(CSc1ccc(-c2cccs2)nn1)Nc1ccccc1C(F)(F)F,-24%,17%,-13%,.,-12%,.
OC(c1cccc(Cl)c1)c1nc(-c2ccc(Cl)cc2)cs1 (centres undefined),13µM*,.,13µM*,i,.,-25%
CCOc1ccc(CCNC(=O)CN2C(=O)NC3(CCCCC3)C2=O)cc1OCC,5%,-8%,5%,i,-3%,4%
COc1cccc(C(=O)Nc2nnc(-c3cccs3)o2)c1,-24%,-8%,-26%,28µM*,-5%,?
CCC(C(=O)OCC(=O)NCc1ccc2c(c1)OCO2)c1ccccc1 (centres undefined),-3%,-2%,-9%,i,1%,-2%
COc1cccc(C(=O)Nc2ccc(C(=O)c3ccccc3)cc2)c1,-9%,-7%,-20%,?,?,.
Cc1cc(Cl)c(OCCCNCc2ccccc2)c(Br)c1,?,-4%,10µM*,?,3%,?
CCOC(=O)c1c(-c2ccccc2)oc2ccc(OCC(O)CN(C)C)cc12 (centres undefined),14µM*,2%,18µM*,?,15%,-36%
Cc1ccc(S(=O)(=O)N(C)S(=O)(=O)c2ccc(C)cc2)cc1,-3%,4%,-13%,i,23µM*,-20%
Cn1ccc2c(-c3ccc(C(C)(C)C)cc3)cc3c(c21)C1CCC3O1 (centres undefined),11µM*,.,-39%,i,.,52%
CCCCc1ccc(NC(=S)NCc2ccc(OC)cc2)cc1,10µM*,17%,-40%,i,-3%,.
C=CCn1c(SCCOc2ccc(OC)cc2)nnc1C(C)NC(=O)Cc1ccc(OC)cc1 (centres undefined),-15%,-12%,-8%,i,23µM*,2%
O=S(=O)(c1c(Cl)cc(Br)cc1Cl)N1CCN(C(=S)NC2CC2)CC1,-14%,-20%,-12%,i,12µM*,?
O=C(c1cscn1)N1CCOc2ccc(CN3CCC(Oc4cccnc4)CC3)cc2C1,.,.,.,i,.,.
SMILES,TGFb inhibitor,A549 viability,HepG2 tox,S2 tox,Nrf2 block,ATXN2 expr inh
CN(C)c1ccc(N=Cc2cccc3ccccc23)cc1,?,.,-19%,.,.,.
O=C(CCl)N(c1ccc(Cl)cc1)c1c[nH]c2ccccc12,16µM*,?,18µM*,18µM*,21µM*,?
CCN1C(=O)CC(CC(=O)N2CCC(c3nc4ccc(F)cc4[nH]3)CC2)(c2ccccc2C)C1=O (centres undefined),.,.,.,i,.,.
CN(C)c1ccc(CC2CCc3ccccc32)cc1 (centres undefined),15%,.,-17%,.,.,.
COc1ccc(NC(=O)/C(=C/c2ccc3c(c2)OCO3)NC(C)=O)cc1,2%,-3%,4%,i,8%,13%
O[C@@H]1C[C@H](c2ccc(Cl)cc2)N(CC2CCCCC2)C[C@H]1n1cc(C2CC2)nn1,4%,.,-4%,i,.,11%
COc1cc(/C=C/C(=O)N2CCC=CC2=O)cc(OC)c1OC,?,?,-90%,10µM*,?,10µM*
O=C(Nc1nnc(-c2ccccc2)o1)c1ccc(Cl)cc1,?,-26%,-17%,.,?,20µM*
CC1(C)CC(=O)c2cc(C(=O)Nc3ccc(Br)cc3)c(=O)[nH]c2C1,1%,6%,-2%,i,6%,30%
CCC(C)Sc1ccc(-c2nc3ccc(C)cn3c2NCc2ccccc2)cc1OC (centres undefined),?,?,-54%,?,?,?
CC(=O)NC(c1ccco1)c1ccc2cccnc2c1O (centres undefined),?,-19%,-14%,i,16µM*,10µM*
CC(C)(C)Cc1c(-c2ccc(Br)cc2)nc2ccc(Br)cn12,16µM*,.,-33%,?,.,-28%
COc1ccc(CCN(Cc2cc3cc(C)cc(C)c3nc2Cl)C(=O)C2CC2)cc1,?,-21%,-31%,i,16µM*,-18%
Cc1nnc(N/N=C/c2ccc(-c3ccc(Br)cc3)o2)n1N,?,-2%,-104%,.,10%,-33%
